The results in this text go back to the OligoGym collection.
Further: reference of the scale not given here.

One test addresses SUN1. Description: pooled miR-30 sensor sort-seq; sequence = guide strand. To be noted: shRNA.
For the sequence TAGAATAAACTCTCGACACGGG, the sensor-assay potency score (higher = more potent) was -0.0133.
TTCTTCAGGGAGACAGCGCTGC displayed a sensor-assay potency score (higher = more potent) of -0.739.
Still for that read-out and setting: next, TTGTTGTTCTGGCCGCTCGGTT: -1.37.
TTGTTTGTGCTTCTGCGCTGTT displayed a sensor-assay potency score (higher = more potent) of -0.561.
The same measure, in the same setting: next, TTTTCTAATCCATAGACGGCGA: -0.893.
Still for that read-out and setting: next, TTTGTTTGTGCTTCTGCGCTGT: 0.665.
In turn, TTCAGGGAGACAGCGCTGCTGG showed a sensor-assay potency score (higher = more potent) of -1.01.
Same read-out and setting: the value for TTGGAAAGCTGTGTCGTCGGGT was 0.562.
On the same count and under the same terms, the value for TTTTGGTTTCGTAAGTTTCAGA was -0.848.
The same measure, in the same setting: the value for TCGAGTCACAGCATCCTGCAGG was -0.812.
As for TTTGTTGTTCTGGCCGCTCGGT, the sensor-assay potency score (higher = more potent) is -0.815.

For another test, the target named is SURF1. Described as above. Particulars: shRNA.
Regarding TAGGAATTTCTTAAACCACAGG, the sensor-assay potency score (higher = more potent) was -0.992.
Same read-out and setting: next, TTAAACCACAGGTAGGATGTAG: -0.235; TTCCTCAGAGTAACTCTGGTTT: -0.24; TACCAGTAGCACATGATCCAGC: -0.00567.
Still for that read-out and setting: next, TCAGCTTCCACTTCCGACGCTG: 0.863; TTGTGGCAGATGCTTCTGCTGC: -1.64; TTCAGGATTCACTTTCTTCCTG: -0.13.
